Consider eight compounds from article PMC5540273 (PLoS ONE, 2017).

Among the test systems are CLK2; CLK3; CLK4; CSF1R-autoinhibited; CSF1R; CSK; CSNK1A1L; CSNK1A1; CSNK1D; CSNK1E; CSNK1G1; CSNK1G2; CSNK1G3; CSNK2A1; CSNK2A2; DAPK1; DAPK2; DAPK3.
What all share (details): concentration: 1 μM,replicates: in singlicate; n = 1
In a further test the test system is T1, CTK.
T1 construct: gene MATK

In the next test the test system is T2, DCAMKL1.
T2 construct: gene DCLK1
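Further: KINOMEscan kinase panel screen.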

On to `COc1cc2c(Nc3ccc(NC(=O)c4ccccc4)cc3)ncnc2cc1OCCCN1CCOCC1` [GSK301329], for which the “%Inh” value in the test on CLK2 is 0%; in the test on CLK3 it was 100%; in the test with CLK4, 6%; in the test on CSF1R-autoinhibited, 0%; with CSF1R it was 18%; with CSK, 4%. Also, the “%Inh” value with CSNK1A1L is given as 9%; with CSNK1A1, 7%; with CSNK1D, 3%; in the test with CSNK1E it was 59%; in the test with CSNK1G1 it was 0%; with CSNK1G2, 0%. For the same compound, the “%Inh” value with CSNK1G3 is recorded as 3%; with CSNK2A1, 9%; in the test on CSNK2A2 it was 14%; in the test on CTK it was 32%; with DAPK1, 0%; in the test on DAPK2 it was 0%. The “%Inh” value with DAPK3 was 0%; in the test on DCAMKL1, 13%.

In the case of `COc1cccc(C2=C(Nc3cccc(Cl)c3)C(=O)NC2=O)c1` [SB-341556], the “%Inh” value in the test with CLK2 stood at 69%; in the test with CLK3, 0%; with CLK4 it was 55%; in the test with CSF1R-autoinhibited, 0%; with CSF1R, 18%; with CSK it was 0%. In addition, the “%Inh” value in the test on CSNK1A1L turned out to be 0%; in the test on CSNK1A1, 36%; in the test with CSNK1D, 10%; with CSNK1E it was 20%; in the test with CSNK1G1 it was 0%; in the test on CSNK1G2, 0%. Besides, the “%Inh” value with CSNK1G3 stood at 19%; in the test on CSNK2A1, 11%; with CSNK2A2, 4%; with CTK, 0%; with DAPK1 it was 3%; with DAPK2, 0%. The “%Inh” value is 7% in the test on DAPK3 and 0% in the test with DCAMKL1.

Regarding `Cc1cccc2c(-c3ccncc3)c(-c3ccc(F)cc3)nn12.Cl` [GW461487], the “%Inh” value was determined as 0% in the test with CLK2; 3% in the test with CLK3; 0% with CLK4; 4% in the test on CSF1R-autoinhibited; 0% with CSF1R; 0% with CSK. Besides, the “%Inh” value in the test with CSNK1A1L was 22%; in the test on CSNK1A1 it was 51%; in the test with CSNK1D, 93.3%; with CSNK1E, 84%; with CSNK1G1, 11%; with CSNK1G2, 0%. Moreover, the “%Inh” value turned out to be 26% in the test with CSNK1G3; 96.6% in the test with CSNK2A1; 10% in the test on CSNK2A2; 0% in the test with CTK; 18% in the test with DAPK1; 0% with DAPK2. Besides, the “%Inh” value in the test with DAPK3 turned out to be 0%; in the test with DCAMKL1, 10%.

On to `O=C(Nc1ccccc1)c1cccc(Oc2ccc3nccn3n2)c1`, for which the “%Inh” value in the test with CLK2 worked out at 20%; in the test on CLK3, 0%; in the test with CLK4, 0%; in the test on CSF1R-autoinhibited it was 0%; in the test on CSF1R it was 81%; in the test with CSK, 0%. For the same compound, the “%Inh” value in the test with CSNK1A1L is 0%; with CSNK1A1, 0%; with CSNK1D, 0%; in the test with CSNK1E it was 0%; with CSNK1G1, 10%; with CSNK1G2 it was 6%. The “%Inh” value in the test on CSNK1G3 was 0%; in the test with CSNK2A1, 0%; with CSNK2A2, 11%; with CTK, 28%; in the test on DAPK1, 100%; with DAPK2 it was 0%. Moreover, the “%Inh” value with DAPK3 and in the test with DCAMKL1 was 0% each time.

`O=C(NCC1CC1)c1ccc(-c2cc(C(=O)NC3CC3)ccc2F)cc1` [GW810445]: the “%Inh” value is listed as 15% with CLK2; 0% in the test on CLK3; 0% with CLK4; 8% with CSF1R-autoinhibited; 0% in the test with CSF1R; 0% with CSK. The “%Inh” value in the test on CSNK1A1L, with CSNK1A1, in the test with CSNK1D, in the test with CSNK1E, in the test on CSNK1G1 and in the test on CSNK1G2 was 0% throughout. For the same compound, the “%Inh” value with CSNK1G3 came to 0%; in the test on CSNK2A1, 0%; in the test on CSNK2A2 it was 0%; with CTK, 0%; in the test on DAPK1, 0%; in the test with DAPK2 it was 3%. Besides, the “%Inh” value with DAPK3 stood at 19%; with DCAMKL1, 0%.

In the case of `CSc1nccc(-c2c(-c3ccc(F)cc3)ncn2CCCN2CCOCC2)n1.Cl` [SB-217146], the “%Inh” value with CLK2 worked out at 0%; in the test with CLK3, 0%; with CLK4 it was 18%; in the test on CSF1R-autoinhibited, 0%; with CSF1R, 0%; with CSK, 0%. The “%Inh” value worked out at 0% with CSNK1A1L; 6% in the test with CSNK1A1; 54% in the test with CSNK1D; 10% in the test with CSNK1E; 0% in the test with CSNK1G1; 0% with CSNK1G2. Also, the “%Inh” value in the test on CSNK1G3 was 0%; in the test with CSNK2A1 it was 0%; in the test with CSNK2A2, 15%; with CTK, 40%; in the test with DAPK1 it was 16%; in the test with DAPK2, 0%. For the same compound, the results for the “%Inh” value in the test on DAPK3 and with DCAMKL1 were 0% and 37%, respectively.

`Cc1n[nH]c2cc(Nc3ccnc(Nc4cccc(CN5CCOCC5)c4)n3)ccc12` [GW682569]: the “%Inh” value amounted to 3% in the test on CLK2; 11% with CLK3; 0% in the test with CLK4; 68% in the test with CSF1R-autoinhibited; 87% in the test with CSF1R; 27% in the test with CSK. Besides, the “%Inh” value is on record as 0% in the test on CSNK1A1L; 0% in the test on CSNK1A1; 10% in the test with CSNK1D; 19% with CSNK1E; 0% with CSNK1G1; 0% in the test with CSNK1G2. Also, the “%Inh” value in the test on CSNK1G3 turned out to be 22%; in the test on CSNK2A1 it was 31%; with CSNK2A2 it was 27%; in the test with CTK, 0%; with DAPK1, 58%; in the test with DAPK2, 25%. Further, the entries for the “%Inh” value with DAPK3 and with DCAMKL1 were 68% and 4%, respectively.

For the compound `CN(c1ccccc1CNc1nc(Nc2ccc3c(c2)CC(=O)N3)ncc1C(F)(F)F)S(C)(=O)=O`, the “%Inh” value came to 84% with CLK2; 23% with CLK3; 84% in the test with CLK4; 2% in the test with CSF1R-autoinhibited; 17% with CSF1R; 3% with CSK. The “%Inh” value was 9% in the test on CSNK1A1L; 19% in the test on CSNK1A1; 0% with CSNK1D; 1% in the test on CSNK1E; 0% in the test on CSNK1G1; 0% in the test with CSNK1G2. The “%Inh” value in the test with CSNK1G3 came out at 13%; in the test on CSNK2A1 it was 70%; in the test on CSNK2A2, 92.7%; in the test with CTK it was 0%; with DAPK1 it was 4%; in the test on DAPK2, 24%. The “%Inh” value in the test with DAPK3 amounted to 28%; with DCAMKL1, 21%.
